This passage reports fold change and cell count results from PubChem BioAssay.

Activity calls are given as the source filed them.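 Rule for the calls: active = compounds whose cell count with miR-34 switched on is under 0.7 times the count with it off; inactive = the rest.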

The experiment is described as follows: sensitizers of A549 cells to miR-34 induction, primary screen, imaging, A549 dox-inducible miR-34, nuclei and caspase counts (AID 1347080). Note: test concentration not given here. Particulars: A549 miR-34 inducible, Hoechst nuclei count, 48 h.
The mark [1] stands for this setting: stronger effect = lower value, cell number ratio, induced over uninduced.
Where [2] appears, read: measured here: relative caspase fold change +Dox/-Dox.
The mark [3] stands for this setting: measured here: total cells with miR-34 induction, stronger effect = lower value.
The mark [4] stands for this setting: measured here: total cells without miR-34 induction.

Turning to `CCCCCC1OC(O)CC1SC[C@H](NC(C)=O)C(=O)O` (stereo partly specified), the fold change was 0.93 (inactive) under setting [1] and 1.14 under setting [2]. Also, the cell count is 5580 under setting [3] and 6010 under setting [4].
The matching figures for `CCCCC(C)(O)C/C=C/[C@H]1[C@H](O)CC(=O)[C@H]1CCCCCCC(=O)OC` (stereo partly specified): 1.02 (inactive), 1.88, 5420 and 5290.
The matching figures for `CCCC/C=C/C=C/C=C\CCCCCCCC(=O)OC`: 0.701 (inactive), 0.864, 3920 and 5590.
The matching figures for `COc1ccc2c(c1)c(CC(=O)SC[C@H](NC(C)=O)C(=O)OCCCCO[N+](=O)[O-])c(C)n2C(=O)c1ccc(Cl)cc1`: 1.08 (inactive), 0.702, 6270 and 5810.
With `CCCCCCCCCCCCCCNC(=O)C1CCCCC1`, the fold change is 0.905 (inactive) under setting [1] and 0.661 under setting [2]. Moreover, the cell count is 4920 under setting [3] and 5430 under setting [4].
The like results for `CCCCCC(=O)CC[C@H]1C(=O)C=C[C@@H]1C/C=C\CCCC(=O)O` were, in that order, 0.989 (inactive), 0.66, 5270 and 5330.
The matching figures for `O=C1C[C@@H]2[C@@H](CC[C@@H](O)CCc3ccccc3)[C@H](O)C[C@@H]2O1`: 1.01 (inactive), 0.657, 6130 and 6050.
The like results for `CC(C)CCCCCCC/C=C\C(=O)O` were, in that order, 0.991 (inactive), 0.344, 5830 and 5880.
For the compound `CCCCC[C@H](O)CC[C@@H]1[C@H]2Cc3cccc(OCC(=O)O)c3C[C@H]2C[C@H]1O`, the fold change reads like this: under setting [1], 0.95 (inactive); under setting [2], 1.46. Moreover, the cell count amounted to 6200 under setting [3] and 6530 under setting [4].
The matching figures for `CCCCC[C@H]1/C=C/[C@@H]2[C@@H](C/C=C\CCCC(=O)O1)[C@@H](O)C[C@H]2O`: 0.933 (inactive), 1, 4270 and 4580.
The matching figures for `CCCCCCCCCC(=O)N[C@@H](CN1CCOCC1)[C@@H](O)c1ccccc1`: 0.924 (inactive), 0.927, 5480 and 5940.
The matching figures for `CC/C=C\C/C=C\C/C=C\CCCCCCCC(=O)OCC`: 0.898 (inactive), 0.639, 5180 and 5770.
As for `O=C(OC[C@@H]1O[C@H]1c1ccccc1)Oc1ccc([N+](=O)[O-])cc1`, the fold change by setting is: under setting [1], 0.896 (inactive); under setting [2], 0.428. For the same compound, the cell count turned out to be 5550 under setting [3] and 6200 under setting [4].
As for `CCCCC/C=C\C/C=C\C/C=C\C/C=C\CCCC(=O)NC[C@]1(C)CCC[C@]2(C)c3ccc(C(C)C)cc3CC[C@@H]12`, the fold change reads like this: under setting [1], 0.99 (inactive); under setting [2], 1.27. Moreover, the cell count under setting [3] is 5530 and the cell count under setting [4] worked out at 5580.
The matching figures for `CCCCCCCC/C=C\CCCCCC(=O)OC`: 0.895 (inactive), 0.755, 5020 and 5610.
The matching figures for `CC(=O)O[C@@]12C[C@@H](C)[C@@]3(O)[C@@H](C=C(CO)C[C@]4(O)C(=O)C(C)=C[C@@H]34)[C@@H]1C2(C)C`: 0.95 (inactive), 1.47, 5200 and 5470.
Regarding `CCCCC[C@H](O)/C=C/[C@@H]1[C@@H](C/C=C\CCCCOC)[C@@H](O)C[C@H]1O`, the fold change reads like this: under setting [1], 0.815 (inactive); under setting [2], 1.35. Moreover, the cell count by setting is: under setting [3], 5300; under setting [4], 6500.
`C=CCN(C)CCCCCCOc1ccc(C(=O)c2ccc(Br)cc2)c(F)c1`: the fold change is 1.01 (inactive) under setting [1] and 0.704 under setting [2]. Also, the cell count amounted to 5700 under setting [3] and 5660 under setting [4].
The matching figures for `CCCCC[C@H](O)/C=C/[C@@H]1c2cc(CCCCC(=O)O)n(-c3ccccc3)c2C[C@H]1O`: 0.958 (inactive), 1.14, 6340 and 6620.
The like results for `C#CCOc1ccccc1CCCCCC(=O)O` were, in that order, 1.11 (inactive), 0.728, 5930 and 5330.
The like results for `C#C[C@]1(O)CC[C@H]2[C@@H]3CCC4=CC(=O)CCC4[C@H]3CC[C@@]21CC` (stereo partly specified) were, in that order, 0.961 (inactive), 0.754, 6080 and 6330.
For `C[n+]1ccc(/C=C/c2c[nH]c3ccccc23)cc1`, the fold change by setting is: under setting [1], 1.05 (inactive); under setting [2], 1.99. Besides, the cell count is, setting by setting: under setting [3], 1600; under setting [4], 1530.
The matching figures for `O=C1N[C@@H]2[C@@H](O)[C@@H](O)[C@H](O)[C@@H](CO)N2C1=O`: 0.921 (inactive), 0.979, 4980 and 5410.
Take `CCCCC[C@H](O)/C=C/[C@@H]1[C@H](CCCCCCC(=O)O)[C@H](O)C[C@H]1O`: the fold change by setting is: under setting [1], 0.963 (inactive); under setting [2], 1.17. Also, the cell count under setting [3] was 6030 and the cell count under setting [4] came to 6260.
The matching figures for `CCCCC(C)(C)[C@H](O)/C=C/[C@H]1C=CC(=O)[C@@H]1C/C=C\CCCC(=O)O`: 0.967 (inactive), 1.18, 5990 and 6200.
For `O=C(O)CCC/C=C\C[C@@H]1[C@@H](/C=C/C(=O)CCc2ccccc2)[C@H](O)C[C@@H]1O`, the fold change reads like this: under setting [1], 0.902 (inactive); under setting [2], 1.59. Moreover, the cell count under setting [3] amounted to 5390 and the cell count under setting [4] was 5980.
As for `CCCCC[C@@](C)(O)/C=C/[C@H]1[C@H](O)CC(=O)[C@@H]1C/C=C\CCCC(=O)O`, the fold change by setting is: under setting [1], 1.04 (inactive); under setting [2], 1.07. In addition, the cell count runs as follows: under setting [3], 5770; under setting [4], 5570.
For `CC#CCC(C)[C@@H](O)/C=C/[C@@H]1[C@H]2C/C(=C\CCCC(=O)O)C[C@H]2C[C@H]1O` (stereo partly specified), the fold change was 0.903 (inactive) under setting [1] and 1.4 under setting [2]. In addition, the cell count under setting [3] was 4970 and the cell count under setting [4] amounted to 5500.
The like results for `N#Cc1cc2c(OCC(O)CN3CCN(C(c4ccccc4)c4ccccc4)CC3)cccc2[nH]1` (stereo unspecified) were, in that order, 0.956 (inactive), 1.38, 1480 and 1550.
